# Inconclusive results are not listed. Activity calls are given as the source filed them. Calls follow the shape of the dose curve; as a rule, active = well fitted cell-killing curve with a large enough effect; inconclusive = small, poorly fitted or top-dose-only effect, or effect the other way; inactive = no such curve, though single readings can be large or run the other way.
# Assay: Quantitative High-Throughput drug screen in 47 multiple myeloma cell lines against the NCATS MIPE library collection: OCIMY1_PLB cell viability assay (AID 1918979); also: nearly all actives have a fitted effect of over 35% in size
# Conditions: OCI-MY1 myeloma viability, CellTiter-Glo ATP, 48 h; series mostly up to 45.8 µM
# Excerpt: PI: Beverly A. Mock Ph.D.
# Laboratory of Cancer Biology and Genetics,
# Center for Cancer Research, National Cancer Institute,
# National Institute of Health, Bethesda, Maryland
# Drug resistance and disease progression are common in multiple myeloma (MM) patients, underscoring the need for new therapeutic combinations. […] We hypothesized that effective combinations would reduce MYC expression and enhance p16 activity. […] These preclinical data identify potentially useful drug combinations for evaluation in drug-resistant MM and reveal potential mechanisms of combined drug sensitivity.
# Described herein is the primary MIPE qHTS used to cherrypick compounds. Validated compounds were then further tested for potential synergistic activiy.
# [1] Peat TJ, Gaikwad SM, Dubois W, Gyabaah-Kessie N, Zhang S, Gorjifard S, Phyo Z, Andres M, Hughitt VK, Simpson RM, Miller MA, Girvin AT, Taylor A, Williams D, D'Antonio N, Zhang Y, Rajagopalan A, Flietner E, Wilson K, Zhang X, Shinn P, Klumpp-Thomas C, McKnight C, Itkin Z, Chen L, Kazandijian D, Zhang J, Michalowski AM, Simmons JK, Keats J, Thomas CJ, Mock BA. Drug combinations identified by high-throughput screening promote cell cycle transition and upregulate Smad pathways in myeloma. Cancer Lett. 2023 Aug 1;568:216284. doi: 10.1016/j.canlet.2023.216284. Epub 2023 Jun 24. PMID: 37356470; PMCID: PMC10408729.
# SEQUENCE No. (e.g., 1, 2, 3, etc.); […] (e.g., Cells, Incubation, Reagent, etc.); VALUE and DESCRIPTION.
# 1; Cells; 5 uL; white, solid bottom 1536-well Greiner assay plate.
# 2; Compounds; 23 nL; Kalypsis pin tool (Wako USA) equipped with a 1536-well pin head to transfer to the assay plates.
# 3; Incubation; 48 hours; 37C incubation.
# 4; Reagent;5uL; CellTiter Glo (Promega).
# 5; Detector; 425V; Luminescence; Viewlux PerkinElmer.
# NOTES (numbers refer to Sequence numbers above)
# 1. The cell-based screening methods employed in this study were like those previously published. Briefly, the corresponding myeloma cell lines were screened in 1,536-well plates with 500 cells, 5-uL per well for inhibition of cell viability (assessed by measuring ATP levels with CellTiterGlo).
# 2. NCATS MIPE 4.0 library of approved and investigational drugs were added using the Kalypsis pin tool. Wells treated with DMSO only for 100% viability and media only for 0% viability were used as controls.
# 3. The assay plates were covered and incubated for 48 hours in a 37C, 5% CO2 incubator with controlled humidity.
# 4. After 48 hours, CellTilter-GloTM luminescent substrate mix (Promega) reagent was added to the assay plate and plates we incubated for 5 min at room temperature.
# 5. Signal was measured as median relative luminescence units on a ViewLux (PerkinElmer) multiplate reader.
# [1] Heske CM, Davis MI, Baumgart JT, Wilson K, Gormally MV, Chen L, Zhang X, Ceribelli M, Duveau DY, Guha R, Ferrer M, Arnaldez FI, Ji J, Tran HL, Zhang Y, Mendoza A, Helman LJ, Thomas CJ. Matrix Screen Identifies Synergistic Combination of PARP Inhibitors and Nicotinamide Phosphoribosyltransferase (NAMPT) Inhibitors in Ewing Sarcoma. Clin Cancer Res. 2017 Dec 1;23(23):7301-7311. doi: 10.1158/1078-0432.CCR-17-1121. Epub 2017 Sep 12. PMID: 28899971; PMCID: PMC6636827.
# Potency is read from the fitted curve at half-maximal effect.
row,Structure (SMILES),Potency
1,C[C@@H](Oc1cc(-c2cnn(C3CCNCC3)c2)cnc1N)c1c(Cl)ccc(F)c1Cl,20.9 µM (active)
2,Nc1ncnc2c1c(-c1cccc(OCc3ccccc3)c1)cn2C1CC(CN2CCCC2)C1 (stereo not given),10.5 µM (active)
3,N#Cc1c(O)c2c(-c3ccc(-c4ccccc4O)cc3)csc2[nH]c1=O,inactive
4,COc1cccc2nc(-c3cccs3)nc(NN3C(=O)C=C(C)C3=O)c12,0.187 µM (active)
5,COc1cc(C(=O)N2CCC(N3CCN(C)CC3)CC2)ccc1Nc1ncc2c(n1)N(C)c1ccccc1C(=O)N2C,7.43 µM (active)
6,O=C(Nc1ncc(-c2cc(C(F)F)nn2-c2c(Cl)cccc2Cl)s1)C1CC1,0.743 µM (active)
7,Nc1nc(-c2nn(Cc3ccccc3F)c3ncccc23)nc(N)c1N1CCOCC1,inactive
8,C=C1C(=CC=C2CCC[C@]3(C)[C@@H]([C@H](C)C=C[C@H](C)C(C)C)CC[C@@H]23)C[C@@H](O)C[C@@H]1O,18.7 µM (active)
9,Cc1cc(N2CCOCC2)cc2[nH]c(-c3c(NC[C@@H](O)c4cccc(Cl)c4)cc[nH]c3=O)nc12,0.296 µM (active)
10,Cc1[nH]nc2ccc(-c3cncc(OC[C@@H](N)Cc4ccccc4)c3)cc12,6.62 µM (active)
11,CCC[C@H](NC(=O)C(C#N)=Cc1cccc(Br)n1)c1ccccc1,6.62 µM (active)
12,Clc1cccc(-c2nnnn2Cc2cccnc2)c1Cl,inactive
13,CCCn1c(=O)c2[nH]c(-c3cnn(Cc4cccc(C(F)(F)F)c4)c3)nc2n(CC)c1=O,inactive
14,CC(C)c1ccc(Cn2ccc3c4c(N)nc(NC5CC5)nc4ccc32)cc1,14.8 µM (active)
15,C1=CCOCc2cc(ccc2OCCN2CCCC2)Nc2nccc(n2)-c2cccc(c2)OCC1,5.9 µM (active)
16,CN(C)Cc1c(C(=O)NCCOc2ccc(C(=O)NO)cc2)oc2ccccc12,1.66 µM (active)
17,COC(=O)C[C@](O)(CCCC(C)(C)O)C(=O)O[C@@H]1C(OC)=C[C@]23CCCN2CCc2cc4c(cc2[C@H]13)OCO4,inactive
18,CC1(C)CCC(c2ccc(Cl)cc2)=C(CN2CCN(c3ccc(C(=O)NS(=O)(=O)c4ccc(N[C@H](CCN5CCOCC5)CSc5ccccc5)c(S(=O)(=O)C(F)(F)F)c4)cc3)CC2)C1,7.43 µM (active)
19,COc1ccc(-c2cc3c(C)nc(N)nc3n(C3CCC(OCCO)CC3)c2=O)cn1 (stereo not given),0.0833 µM (active)
20,COC(=O)C1=C(C)NC(C)=C(C(=O)OCCN2CCN(C(c3ccccc3)c3ccccc3)CC2)C1c1cccc([N+](=O)[O-])c1 (stereo not given),inactive

row,Structure (SMILES),Potency
1,O=C(Nc1cn[nH]c1-c1nc2ccc(CN3CCOCC3)cc2[nH]1)NC1CC1,10.5 µM (active)
2,CC[C@H]1CN2CCc3cc(OC)c(OC)cc3[C@H]2C[C@@H]1C[C@@H]1NCCc2cc(OC)c(OC)cc21,0.833 µM (active)
3,C[C@H]1C[C@@H]2[C@@H]([C@@H](O)C[C@@]3(C)[C@H]2CC[C@]3(O)C(=O)CO)[C@@]2(C)C=CC(=O)C=C12,inactive
4,C[C@]1(CO)CN(c2cc(C(=O)Nc3ccc4c(c3)-c3c(c(C(N)=O)nn3-c3ccc(F)cc3)CC4)c(Cl)cn2)C[C@@]1(C)CO,inactive
5,CC(NCc1ccc2c(c1)nc(NC(=O)c1ccc(-c3cn[nH]c3)s1)n2CC(C)(C)O)C(C)(C)C (stereo not given),1.05 µM (active)
6,CC(C)c1nn(-c2c(Cl)cccc2Cl)c2nc(Cc3ccc(OCCO)cc3)[nH]c(=O)c12,0.235 µM (active)
7,Nc1ccc(S(=O)(=O)Nc2ncccn2)cc1,inactive
8,CCN1CCN(Cc2ccc(-c3cc4c(N[C@H](C)c5ccccc5)ncnc4[nH]3)cc2)CC1,3.32 µM (active)
9,CC(C)(C)c1cc(C(C)(C)C)c(NC(=O)c2c[nH]c3ccccc3c2=O)cc1O,inactive
10,CC(C)[C@H](C(=O)Nc1ccc(C(=O)NO)cc1)c1ccccc1,1.18 µM (active)
11,COc1cc2c(Oc3ccc(-c4cnc(Nc5ccc(F)cc5)n(C)c4=O)cc3F)ccnc2cc1OCCCN1CCOCC1,11.8 µM (active)
12,COc1cccc2c(NCc3ccccc3)nc(-n3c(N)nc4ccccc43)nc12,7.43 µM (active)
13,O=C(O)[C@H](Cc1c[nH]c2ccccc12)N1C(=O)c2ccccc2C1=O,inactive
14,C#Cc1cccc(Nc2ncnc3cc(OC)c(OCCCCCCC(=O)NO)cc23)c1,1.05 µM (active)
15,CN1CC[C@@H](c2c(O)cc(O)c3c(=O)cc(-c4ccccc4Cl)oc23)[C@@H](O)C1,0.187 µM (active)
16,CN(C)CC=CC(=O)Nc1cc2c(Nc3ccc(F)c(Cl)c3)ncnc2cc1O[C@H]1CCOC1,16.6 µM (active)
17,O=C(CCCCCCNC(=O)c1cnc(N(c2ccccc2)c2ccccc2)nc1)NO,13.2 µM (active)
18,CN(C)CC(C)(C)CNc1nn2c(-c3ccccc3)nnc2cc1C1CCC1,inactive
19,CC(C)c1cnn2c(NCc3ccccc3)cc(N[C@@H](CO)[C@H](O)CO)nc12,0.418 µM (active)
20,Cc1[nH]c2ccccc2c1CCNCc1ccc(C=CC(=O)NO)cc1,0.166 µM (active)

# Reference: PubChem BioAssay (NCATS)
